For experiment [1], the target named is Thyrotropin-releasing hormone receptor (Homo sapiens) (UniProt P34981). In words: qHTS assay to identify small molecule agonists of the thyrotropin-releasing hormone receptor (TRHR) signaling pathway (AID 1346891; calls by dose curve;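 further: HEK293 cells expressing TRHR with calcium dye readout; series mostly up to about 58 µM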). The gist of the method:
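Compounds were tested as agonists at 15 concentrations, in triplicate, on TRHR-Hek293 cells; calcium-sensitive dye fluorescence was recorded for 3 min following addition.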

Experiment [2] in a line: Human pregnane X receptor (PXR) small molecule agonists, qHTS cell viability counter screen (AID 1346977). Further: nearly all actives have a fitted effect of over 50% in size. The gist of the method: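 Viability counter screen: CellTiter-Fluor signal in PXR-Luc HepG2 cells, 24hr compound exposure, 37C, 5% CO2.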
For orientation: In qHTS, concentration-response curves come from the screen itself.

Experiment [3] can be described thus: Caspase-3/7 induction in CHO-K1 cells by small molecules, qHTS cell viability counter screen (AID 1346979). Further: nearly all actives have a fitted effect of over 35% in size. The gist of the method: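 Viability readout by fluorescence (CellTiter-Fluor) on wild-type CHO-K1 cells exposed for 16hr at 37C and 5% CO2 to compounds delivered in DMSO; reagent incubated 1hr before reading.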
A short description of experiment [4]: Caspase-3/7 induction in CHO-K1 cells by small molecules, qHTS assay (AID 1346980). Further: nearly all actives have a fitted effect of over 15% in size. The essentials: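 Wild-type cells were seeded at 1,500 per well and settled 5 hr at 37 C, 5% CO2, then exposed to DMSO-dissolved compounds for 17 hr. Caspase-Glo 3/7 reagent was added, and luminescence was read after 30min at room temperature.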
In experiment [5] the target is Nuclear receptor subfamily 1 group I member 2 (Homo sapiens) (UniProt O75469). In words: Human pregnane X receptor (PXR) small molecule agonists, qHTS assay (AID 1346982). Further: nearly all actives have a fitted effect of over 35% in size. Further: potency means the concentration at half of the fitted maximal effect. The gist of the method: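 Compound-induced hPXR transactivation of a CYP3A4 luciferase reporter was scored in HepG2 PXR-Luc cells over 24 hr at 37 C, 5% CO2, by luminescence.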
The target in experiment [6] is Nuclear receptor subfamily 1 group I member 2 (Rattus norvegicus) (UniProt Q9R1A7). In words: Rat pregnane X receptor (rPXR) activation by small molecules, qHTS assay (AID 1346983). Further: nearly all actives have a fitted effect of over 20% in size. The note with it: rPXR luciferase reporter cells, One-Glo luminescence, 24 h; max activation: hits give high values. The essentials:
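Cell-based rPXR luciferase reporter assay, 2,000 cells per well, rested 5hr at 37 C before compound addition in DMSO, then 24 hr at 37 C. One-Glo reagent was added and luminescence read after 30 min at room temperature.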

The target of experiment [7] is Nuclear receptor subfamily 1 group I member 2 (Homo sapiens) (UniProt O75469). The experiment can be described thus: CYP3A4 induction through human pregnane X receptor (PXR) by small molecules, qHTS assay (AID 1346984). Further: nearly all actives have a fitted effect of over 40% in size. The essentials:
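Readings come from a luciferase reporter: DPX-2 cells, which are HepG2 cotransfected with PXR and a CYP3A4-promoter construct, were exposed to test compounds for 24 h at 37C before One-Glo detection.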

For experiment [8] the target is unchanged. In words: Human pregnane X receptor (PXR) activation by small molecules, qHTS assay (AID 1346985). Further: nearly all actives have a fitted effect of over 40% in size. The essentials:
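DPX-2 cells (HepG2 co-transfected with a PXR response element and a CYP3A4-promoter luciferase construct) were seeded at 2,000 per well, rested 5 hr at 37C, then exposed to DMSO-dissolved compounds for 24 hr. Activation was read as luciferase luminescence.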

In experiment [9] the target is Cytochrome P450 2D6 (Homo sapiens) (UniProt P10635). The experiment can be described thus: Cytochrome P450 Family 2 Subfamily D Member 6 (CYP2D6) small molecule antagonists: luciferase reporter qHTS assay (AID 1671196). Further: nearly all actives have a fitted effect of over 50% in size. Further: potency means the concentration at half of the fitted maximal effect. The essentials:
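Each well received CYP2D6 with its proluciferin substrate and chemical, sat 10 min, then got NADPH regeneration solution for 1 h at room temperature. Luminescence in RLU served as the activity measure.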
(In a reporter assay the amount or activity of a reporter protein is the signal.)

The target in experiment [10] is Cytochrome P450 2C19 (Homo sapiens) (UniProt P33261). The experiment can be described thus: Cytochrome P450 Family 2 Subfamily C Member 19 (CYP2C19) small molecule antagonists: luciferase reporter qHTS assay (AID 1671197). Further: nearly all actives have a fitted effect of over 65% in size. Further: potency means the concentration at half of the fitted maximal effect. The gist of the method:
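P450-Glo CYP2C19 system: enzyme-substrate mix with compound 10 min at room temperature, then NADPH regeneration solution, 1 h at 37C. Proluciferin-to-luciferin conversion detected by luminescence after 20 min with detection reagent; ketoconazole as positive control.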

Experiment [11] concerns the target Cytochrome P450 1A2 (Homo sapiens) (UniProt P05177). In words: Cytochrome P450 Family 1 Subfamily A Member 2 (CYP1A2) small molecule antagonists: luciferase reporter qHTS assay (AID 1671199). Further: nearly all actives have a fitted effect of over 50% in size. Further: potency means the concentration at half of the fitted maximal effect. The essentials:
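Enzymatic CYP1A2 assay, human, luminescent: 10 min compound–enzyme–substrate preincubation, 1 h NADPH-dependent turnover, 20 min detection step, room temperature throughout. Reduced light indicates lower CYP1A2 activity.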

Experiment [12] has as its target Voltage-gated inwardly rectifying potassium channel KCNH2 (Homo sapiens) (UniProt Q12809). The experiment can be described thus: Human Ether-a-go-go-Related Gene (hERG) channel small molecule antagonists: fluorescence cell-based qHTS assay (AID 1671200).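 Further: hERG-expressing U2OS cells given a thallium stimulus after FluxOR II dye loading; series mostly up to about 77 µM; nearly all actives have a fitted effect of over 50% in size.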 The gist of the method:
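Thallium served as the potassium surrogate; its influx into dye-loaded U2OS cells carrying the channel was measured by fluorescence over 2 min.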

Experiment [13] addresses Cytochrome P450 3A4 (Homo sapiens) (UniProt P08684). In words: Cytochrome P450 Family 3 Subfamily A Member 4 (CYP3A4) small molecule antagonists: luciferase reporter qHTS assay (AID 1671201). The gist of the method:
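Relative luminescence units after 20 min with luciferin detection reagent served as read-out. Beforehand, CYP3A4 turned over a proluciferin substrate for 1 h at room temperature with NADPH regeneration, following 10 min compound preincubation.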

A short description of experiment [14]: Caspase-3/7 induction in HepG2 cells by small molecules, qHTS assay (AID 1346978). Further: nearly all actives have a fitted effect of over 15% in size. The gist of the method:
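Wild-type HepG2 cells (2,000/well) were settled 5 h at 37 C, 5% CO2, then exposed to compounds in DMSO for 17 h. Caspase-3/7 activity was read by luminescence 30 min after adding Caspase-Glo 3/7 reagent at room temperature.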

Experiment [15] can be described thus: Caspase-3/7 induction in HepG2 cells by small molecules, qHTS cell viability counter screen (AID 1346981). Further: series mostly up to about 92 µM; nearly all actives have a fitted effect of over 30% in size. The essentials:
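Viability determined by CellTiter-Fluor fluorescence in HepG2 wells also used for the luminescent Caspase-Glo 3/7 read. Compounds were present for 16 hr at 37 C, 5% CO2 before reagent addition.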

The target of experiment [16] is Cytochrome P450 2C9 (Homo sapiens) (UniProt P11712). In words: Cytochrome P450 Family 2 Subfamily C Member 9 (CYP2C9) small molecule antagonists: luciferase reporter qHTS assay (AID 1671198). Further: nearly all actives have a fitted effect of over 50% in size. Further: potency means the concentration at half of the fitted maximal effect. The gist of the method: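 CYP2C9 activity was measured with a P450-Glo proluciferin substrate. Enzyme–substrate mix was held with compound for 10 min at room temperature, then NADPH regeneration solution was added for 1 h at 37C. Luciferin product was read as luminescence.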

Unmarked numbers belong to inactive results. Results filed as inconclusive are left out. Activity calls are given as the source filed them. Unless noted, the call rests on the fitted dose curve; in most records, active means well fitted curve in the direction sought with a large enough effect in the repeat runs; inconclusive means weak or mixed curves; inactive means no such curve, though single readings can be large; an effect the other way counts as inactive or inconclusive.
On the % scale 0 is the no-effect control and ±100 the full control effect.

Chain of Cytochrome P450 1A2 (Homo sapiens) (P05177 whole entry, looked up): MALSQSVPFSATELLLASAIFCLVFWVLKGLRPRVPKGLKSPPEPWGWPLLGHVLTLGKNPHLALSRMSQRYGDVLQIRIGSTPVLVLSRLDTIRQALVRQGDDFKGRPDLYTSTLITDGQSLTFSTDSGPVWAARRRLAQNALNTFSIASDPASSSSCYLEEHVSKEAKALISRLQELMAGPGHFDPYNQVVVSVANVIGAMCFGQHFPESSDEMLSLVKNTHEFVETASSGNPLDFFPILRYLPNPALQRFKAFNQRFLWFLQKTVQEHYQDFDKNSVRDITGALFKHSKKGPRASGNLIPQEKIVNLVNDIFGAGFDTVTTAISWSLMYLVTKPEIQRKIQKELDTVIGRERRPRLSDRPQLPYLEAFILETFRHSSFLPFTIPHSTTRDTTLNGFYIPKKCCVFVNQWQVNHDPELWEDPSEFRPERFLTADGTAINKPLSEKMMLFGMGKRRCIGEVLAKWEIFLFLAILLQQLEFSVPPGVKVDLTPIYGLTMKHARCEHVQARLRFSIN
Chain of Thyrotropin-releasing hormone receptor (Homo sapiens) (P34981 whole entry, looked up): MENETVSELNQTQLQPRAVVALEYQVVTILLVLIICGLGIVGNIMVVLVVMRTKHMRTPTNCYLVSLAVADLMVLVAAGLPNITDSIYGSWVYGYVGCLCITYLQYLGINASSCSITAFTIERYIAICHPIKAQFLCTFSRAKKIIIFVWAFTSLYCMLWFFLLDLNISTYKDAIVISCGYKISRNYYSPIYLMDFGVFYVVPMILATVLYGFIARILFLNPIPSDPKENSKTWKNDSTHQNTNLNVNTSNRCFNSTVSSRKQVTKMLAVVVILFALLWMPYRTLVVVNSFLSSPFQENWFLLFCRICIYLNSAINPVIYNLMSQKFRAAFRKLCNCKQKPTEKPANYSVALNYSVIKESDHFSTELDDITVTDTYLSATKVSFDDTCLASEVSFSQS
Chain of Voltage-gated inwardly rectifying potassium channel KCNH2 (Homo sapiens) (Q12809 whole entry, looked up): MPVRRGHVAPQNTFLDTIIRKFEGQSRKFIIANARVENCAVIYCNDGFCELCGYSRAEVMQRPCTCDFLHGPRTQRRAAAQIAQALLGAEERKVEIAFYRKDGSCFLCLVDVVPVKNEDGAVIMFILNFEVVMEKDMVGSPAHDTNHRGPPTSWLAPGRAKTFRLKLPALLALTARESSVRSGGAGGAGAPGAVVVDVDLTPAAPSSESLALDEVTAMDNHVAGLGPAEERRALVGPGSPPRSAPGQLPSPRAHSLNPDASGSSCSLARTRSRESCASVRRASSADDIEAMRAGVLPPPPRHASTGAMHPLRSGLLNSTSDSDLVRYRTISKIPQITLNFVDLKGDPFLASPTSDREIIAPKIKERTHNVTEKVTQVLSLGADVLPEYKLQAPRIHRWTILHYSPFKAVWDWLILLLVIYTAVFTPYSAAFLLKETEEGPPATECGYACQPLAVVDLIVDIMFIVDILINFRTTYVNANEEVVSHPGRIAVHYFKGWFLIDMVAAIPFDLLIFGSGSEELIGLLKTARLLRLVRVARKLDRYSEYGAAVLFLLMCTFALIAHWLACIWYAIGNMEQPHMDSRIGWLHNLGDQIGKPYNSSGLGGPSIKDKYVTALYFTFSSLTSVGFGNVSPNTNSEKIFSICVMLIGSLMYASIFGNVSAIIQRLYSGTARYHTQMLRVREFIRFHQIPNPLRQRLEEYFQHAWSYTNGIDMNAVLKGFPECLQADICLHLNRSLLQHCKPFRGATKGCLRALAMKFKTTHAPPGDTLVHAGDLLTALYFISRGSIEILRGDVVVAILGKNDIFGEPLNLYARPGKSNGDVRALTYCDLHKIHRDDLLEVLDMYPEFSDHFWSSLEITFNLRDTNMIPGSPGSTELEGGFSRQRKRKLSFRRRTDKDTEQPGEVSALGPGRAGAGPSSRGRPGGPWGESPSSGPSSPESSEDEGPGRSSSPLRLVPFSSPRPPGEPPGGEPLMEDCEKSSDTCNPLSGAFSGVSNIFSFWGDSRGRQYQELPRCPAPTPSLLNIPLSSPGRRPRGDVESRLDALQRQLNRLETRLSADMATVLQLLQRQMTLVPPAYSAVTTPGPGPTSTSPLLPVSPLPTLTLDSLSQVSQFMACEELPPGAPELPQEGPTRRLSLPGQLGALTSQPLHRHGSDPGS
Chain of Cytochrome P450 2C9 (Homo sapiens) (P11712 whole entry, looked up): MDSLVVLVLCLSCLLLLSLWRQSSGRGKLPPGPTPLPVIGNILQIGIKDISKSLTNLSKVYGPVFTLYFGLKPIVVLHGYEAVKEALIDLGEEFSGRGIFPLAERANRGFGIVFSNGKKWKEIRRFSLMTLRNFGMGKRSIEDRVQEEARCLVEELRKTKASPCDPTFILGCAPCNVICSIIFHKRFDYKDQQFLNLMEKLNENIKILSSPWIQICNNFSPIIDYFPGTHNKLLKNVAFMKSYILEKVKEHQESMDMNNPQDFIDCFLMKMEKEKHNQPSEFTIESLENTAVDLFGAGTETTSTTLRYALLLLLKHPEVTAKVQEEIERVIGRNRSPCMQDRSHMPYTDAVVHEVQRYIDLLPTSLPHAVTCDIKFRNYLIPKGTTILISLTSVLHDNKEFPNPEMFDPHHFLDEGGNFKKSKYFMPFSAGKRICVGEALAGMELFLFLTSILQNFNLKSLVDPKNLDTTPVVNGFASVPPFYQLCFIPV
Chain of Cytochrome P450 2C19 (Homo sapiens) (P33261 whole entry, looked up): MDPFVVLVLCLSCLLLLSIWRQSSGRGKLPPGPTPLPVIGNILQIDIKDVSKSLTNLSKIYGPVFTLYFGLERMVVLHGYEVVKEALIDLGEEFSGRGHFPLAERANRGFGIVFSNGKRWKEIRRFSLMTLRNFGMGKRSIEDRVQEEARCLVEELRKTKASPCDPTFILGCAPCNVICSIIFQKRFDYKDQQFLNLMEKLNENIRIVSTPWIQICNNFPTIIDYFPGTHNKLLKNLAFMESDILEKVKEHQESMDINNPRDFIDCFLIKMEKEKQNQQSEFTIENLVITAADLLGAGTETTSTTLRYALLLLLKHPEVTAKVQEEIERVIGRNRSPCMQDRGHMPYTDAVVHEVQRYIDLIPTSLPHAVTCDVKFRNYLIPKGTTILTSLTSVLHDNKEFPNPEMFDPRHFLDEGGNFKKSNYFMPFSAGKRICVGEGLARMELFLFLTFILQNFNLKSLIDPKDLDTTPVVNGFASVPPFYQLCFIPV
Chain of Nuclear receptor subfamily 1 group I member 2 (Homo sapiens) (O75469 whole entry, looked up): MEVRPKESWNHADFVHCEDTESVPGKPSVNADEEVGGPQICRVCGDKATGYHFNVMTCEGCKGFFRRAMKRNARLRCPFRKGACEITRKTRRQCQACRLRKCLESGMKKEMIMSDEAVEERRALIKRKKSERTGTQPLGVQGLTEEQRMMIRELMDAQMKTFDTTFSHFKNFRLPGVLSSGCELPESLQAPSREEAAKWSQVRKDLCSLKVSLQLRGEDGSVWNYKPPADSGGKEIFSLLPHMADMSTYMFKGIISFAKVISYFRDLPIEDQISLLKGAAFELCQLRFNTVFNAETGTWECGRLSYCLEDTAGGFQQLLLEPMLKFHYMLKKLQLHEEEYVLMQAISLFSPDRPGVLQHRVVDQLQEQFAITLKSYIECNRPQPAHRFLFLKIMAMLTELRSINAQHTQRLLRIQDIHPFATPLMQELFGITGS
Chain of Cytochrome P450 3A4 (Homo sapiens) (P08684 whole entry, looked up): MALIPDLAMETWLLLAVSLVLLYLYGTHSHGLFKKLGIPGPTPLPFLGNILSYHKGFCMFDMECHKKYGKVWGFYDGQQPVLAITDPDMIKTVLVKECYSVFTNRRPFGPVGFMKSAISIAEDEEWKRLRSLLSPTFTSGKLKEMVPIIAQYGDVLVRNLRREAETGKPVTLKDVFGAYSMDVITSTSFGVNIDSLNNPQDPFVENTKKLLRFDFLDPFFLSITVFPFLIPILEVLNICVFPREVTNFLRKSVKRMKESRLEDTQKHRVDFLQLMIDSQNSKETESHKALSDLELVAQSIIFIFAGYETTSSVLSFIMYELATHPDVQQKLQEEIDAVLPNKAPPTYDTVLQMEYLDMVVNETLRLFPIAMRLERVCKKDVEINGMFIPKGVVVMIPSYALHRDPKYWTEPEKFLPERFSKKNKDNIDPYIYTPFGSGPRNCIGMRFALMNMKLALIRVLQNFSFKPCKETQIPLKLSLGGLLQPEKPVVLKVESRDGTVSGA
Chain of Cytochrome P450 2D6 (Homo sapiens) (P10635 whole entry, looked up): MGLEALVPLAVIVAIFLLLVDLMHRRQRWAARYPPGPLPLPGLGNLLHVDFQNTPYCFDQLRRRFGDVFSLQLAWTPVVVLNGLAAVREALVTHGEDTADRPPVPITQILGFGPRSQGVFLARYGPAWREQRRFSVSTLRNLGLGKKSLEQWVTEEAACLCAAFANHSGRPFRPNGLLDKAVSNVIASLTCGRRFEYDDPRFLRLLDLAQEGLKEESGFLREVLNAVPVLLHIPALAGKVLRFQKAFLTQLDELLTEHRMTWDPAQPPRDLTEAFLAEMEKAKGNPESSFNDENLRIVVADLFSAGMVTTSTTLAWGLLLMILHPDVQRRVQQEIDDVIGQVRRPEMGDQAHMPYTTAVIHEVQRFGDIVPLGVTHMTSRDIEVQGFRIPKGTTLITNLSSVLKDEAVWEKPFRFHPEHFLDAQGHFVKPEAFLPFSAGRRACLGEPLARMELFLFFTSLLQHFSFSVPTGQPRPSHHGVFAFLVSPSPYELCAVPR
Chain of Nuclear receptor subfamily 1 group I member 2 (Rattus norvegicus) (Q9R1A7 whole entry, looked up): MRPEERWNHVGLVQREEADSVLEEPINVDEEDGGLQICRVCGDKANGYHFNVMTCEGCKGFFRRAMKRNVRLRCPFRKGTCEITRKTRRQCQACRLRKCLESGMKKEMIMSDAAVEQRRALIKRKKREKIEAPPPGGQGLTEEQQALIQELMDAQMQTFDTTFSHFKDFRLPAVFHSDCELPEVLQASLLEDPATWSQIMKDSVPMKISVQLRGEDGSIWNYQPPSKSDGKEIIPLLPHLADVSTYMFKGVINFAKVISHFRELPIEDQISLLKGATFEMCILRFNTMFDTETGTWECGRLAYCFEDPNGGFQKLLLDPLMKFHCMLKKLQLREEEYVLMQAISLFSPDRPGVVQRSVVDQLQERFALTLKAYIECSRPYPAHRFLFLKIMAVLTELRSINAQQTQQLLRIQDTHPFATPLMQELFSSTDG

Regarding `CCc1c2c(nc3ccc(OC(=O)N4CCC(N5CCCCC5)CC4)cc13)-c1cc3c(c(=O)n1C2)COC(=O)[C@]3(O)CC`, the Potency result in [1], in experiment [2], in experiment [3], in experiment [5], in experiment [7] and in [8] was “inactive” each time. Further, the Potency entry in experiment [9], in experiment [10], in experiment [11], in [12] and in experiment [13] was “inactive” throughout. The result in [4] was inactive. Moreover, the max activation in [6] was -2.7%.

Turning to `Oc1ccc(Nc2ccccc2)cc1`, the Potency entry in experiment [1], in [14], in experiment [15], in experiment [12] and in [13] was “inactive” in each case. The molecule was called inactive in experiment [4]. For the same molecule, the Potency in experiment [5] was 54.5 µM (active); in experiment [9], 63.3 µM (active); in [10], 20 µM (active); in experiment [16], 28.3 µM (active); in [11], 31.7 µM (active).

On to `CCCCCCCCCCCCCCC[C@H](O)[C@@H](N)CO`, for which the Potency result in [1], in [2], in [3], in experiment [5], in experiment [7] and in experiment [8] was “inactive” throughout. For the same molecule, the Potency result in experiment [10], in experiment [16], in experiment [11], in experiment [12] and in [13] was “inactive” each time. In [4], the result was inactive. The max activation in [6] was 0.49%.

Take `Nc1ccc(Cl)cc1[N+](=O)[O-]`: the Potency result in experiment [1], in [2], in experiment [14], in [10], in experiment [16] and in experiment [12] was “inactive” in each case. For the same molecule, the Potency in experiment [11] is 9.93 µM (active).

`COC(=O)[C@@H]1CC2=CC(=O)CC[C@]2(C)[C@@]23O[C@@H]2C[C@@]2(C)[C@@H](CC[C@@]24CCC(=O)O4)[C@H]13`: the Potency result in experiment [1], in experiment [14], in [3], in [15], in [7] and in experiment [8] was “inactive” throughout. The Potency result in experiment [16], in experiment [11], in experiment [12] and in [13] was “inactive” each time. The molecule was classed as inactive in experiment [4]. Further, the max activation in experiment [6] is -1.51%.

`CO[C@H]1O[C@H](CO)[C@@H](O)[C@H](O)[C@H]1O`: the Potency result in experiment [1], in [14], in experiment [3], in experiment [15], in [5] and in experiment [9] was “inactive” throughout. Also, the Potency result in [16], in experiment [11], in [12] and in [13] was “inactive” throughout. The molecule was classed as inactive in [4].

As to `C[C@]12CCC(=O)C=C1C=C[C@@H]1[C@@H]2CC[C@@]2(C)[C@H]1CC[C@@]21CCC(=O)O1`, the Potency entry in experiment [1], in experiment [14], in experiment [15], in [5], in [7] and in experiment [8] was “inactive” in each case. Moreover, the Potency entry in experiment [9], in [11], in experiment [12] and in [13] was “inactive” throughout. In addition, the outcome in experiment [4] was inactive. In experiment [6], the max activation is 4.49%.

Regarding `CCC(C(=O)OCCOCCN(CC)CC)c1ccccc1` (stereo not drawn), the Potency entry in experiment [1], in experiment [14], in [3], in experiment [15], in [7] and in experiment [8] was “inactive” each time. The Potency entry in experiment [16], in [11], in experiment [12] and in experiment [13] was “inactive” throughout. For the same molecule, the molecule was called inactive in [4]. Also, in experiment [6], the max activation is -2.49%. Moreover, in [9], the Potency is 13.8 µM (active).

Consider `CCN(Cc1cccc(S(=O)(=O)O)c1)c1ccc(C(=C2C=CC(=[N+](CC)Cc3cccc(S(=O)(=O)[O-])c3)C=C2)c2ccccc2)cc1`, for which the Potency entry in experiment [1], in experiment [2], in experiment [14], in experiment [5], in [11] and in [12] was “inactive” in each case.
